In PubChem BioAssay:
Calls of active or inactive are those of the source.

experiment: plasmodial surface anion channel blockers, osmotic lysis – cell-based, P. falciparum Indochina, OD700, 18 h, primary screen (AID 1157); conditions: P. falciparum Indochina infected erythrocytes, osmotic lysis OD700, 18 h; higher = more signal, called active from +8 up or from −8 down

z-score, inactive:
CCOC(=O)CCN1C(=O)[C@H]2[C@H]3[C@H](O)[C@H](O)CC(=NOCC=C(C)CCC=C(C)C)[C@H]3CC[C@H]2C1=O 0.378
CCOC(=O)[C@H](Cc1ccccc1)NC(=O)CCC1CC(OC(=O)NCc2cccc3ccccc23)CC2(CCCC(COC(=O)NCCOc3ccccc3)O2)O1 (stereo partly specified) -1.33
CCOC(=O)[C@H](CC(C)C)NC(=O)CCC1CC(OC(=O)NCCc2ccc(F)cc2)CC2(CCCC(COC(=O)NCCCN3CCCC3=O)O2)O1 (stereo partly specified) -0.194
CC(=O)OC[C@H]1O[C@H](CC=NOC(C)CN2CCCCc3nc(C)c(C)cc32)C=C[C@@H]1OC(C)=O (stereo partly specified) 0.246
C#CCCCON=C1[C@H]2CCn3c(=O)n([C@@H](CC)c4ccccc4)c(=O)n3[C@H]2[C@H](O)[C@@H]2O[C@H]12 0.0103
CO[C@H]1C[C@@H]2C[C@H](O)CC(CC(=O)O[C@@H](C=CCC(C)C)C[C@@H]3CC[C@H](C)[C@@H](C1)O3)O2 -0.0957
C=CC[C@@H]1C=C[C@H](ON=C[C@@H](NS(=O)(=O)c2ccc(C)cc2)[C@H](C)C=CCC(=O)OC)[C@@H](CO)O1 0.343
CO[C@H]1COC(=O)CCC[C@H](C)[C@@H](OC)COC(=O)CC=C[C@@H]1C -2.45
O=C(NN=C1C[C@@H](O)[C@@H](O)[C@@H]2[C@@H]3C(=O)N(Cc4ccccc4)C(=O)[C@@H]3CC[C@H]12)OCc1ccccc1 -1.46
CCOC(=O)[C@H](CC(C)C)NC(=O)CCC1CC(OC(=O)NCCc2ccc(F)cc2)CC2(CCCC(COC(=O)NCc3cccc4ccccc34)O2)O1 (stereo partly specified) 0.344
CCN1C(=O)[C@H]2[C@H]3[C@H](O)[C@H](O)CC(=NOCC(C)C)[C@H]3CC[C@H]2C1=O -0.433
COC(OC)[C@@H](C)[C@H](OC)[C@@H](C)[C@H](OC)c1ccccc1 -1.06
COC(=O)[C@H](C)NC(=O)CCC1CC(OC(=O)NCc2ccc3c(c2)OCO3)CC2(CCCC(COC(=O)NCc3ccccc3)O2)O1 (stereo partly specified) 0.272
CO[C@@H](C1CCCCC1)[C@@H](C)[C@H](OCc1cccc(Br)c1)[C@@H](C)CO 0.957
CC(C)CON=C1[C@H]2CCn3c(=O)n(C)c(=O)n3[C@H]2[C@H](O)[C@@H]2O[C@H]12 -0.162
C[C@]12CCC3c4ccc(OCC5CO5)cc4CCC3C1CC[C@@H]2O (stereo partly specified) 0.663
CO[C@@H]1C=CCC(=O)N[C@@H](C)C(=O)OC[C@@H](OC)[C@H](C)C=CCC(=O)OC[C@H]1C 0.205
OC[C@H]1O[C@H](C#Cc2ccccc2)C=C[C@@H]1O 0.784
CC(C)[C@@H](OCc1ccccc1)[C@H](C)C=NO[C@H](C)c1cn([C@@H]2COC[C@H]2O)nn1 0.172
CN1CCc2nc(-c3ccccc3)c(-c3ccccc3)cc2C1 -0.021
O=C1[C@H]2[C@H]3[C@H](O)[C@H](O)CC(=NOC[C@@H](O)COCc4ccco4)[C@@H]3CC[C@H]2C(=O)N1Cc1ccc2c(c1)OCO2 1.01
CCOC(=O)[C@H](CC(C)C)NC(=O)CCC1CC(OC(=O)NCc2ccc3c(c2)OCO3)CC2(CCCC(COC(=O)NCCc3ccccc3OC)O2)O1 (stereo partly specified) -0.143
C[C@@H]1CC[C@H]2C(=O)OC(CN3C(=O)c4ccccc4C3=O)CN2[C@H]1c1ccc(Br)cc1 (stereo partly specified) 0.246
O=C1C=C[C@@H](O)[C@@H]2[C@@H]3C(=O)N(Cc4ccc5c(c4)OCO5)C(=O)[C@@H]3CC[C@@H]12 0.379
COC(=O)[C@H](C)NC(=O)CCC1CC(OC(=O)NCc2cccc3ccccc23)CC2(CCCC(COC(=O)NCCCN3CCCC3=O)O2)O1 (stereo partly specified) 0.246
CO[C@@H]1COC(=O)[C@H](COCc2ccccc2)NC(=O)CC=C[C@@H](C)[C@H](OC)COC(=O)[C@@H](C)NC(=O)CC=C[C@H]1C 0.131
CON=C(C)CCN1CCCCc2nc(C)c(C)cc21 0.269
C#CCCCON=C1[C@H]2CCn3c(=O)n(Cc4cc5c(cc4Cl)OCO5)c(=O)n3[C@H]2[C@H](O)[C@@H]2O[C@H]12 0.035
C[C@H]1CC[C@H]2C(=O)N[C@H](Cc3ccccc3)C(=O)N2[C@@H]1c1ccccc1 0.294
CC(CCN1CCc2nc(-c3ccccc3)c(-c3ccccc3)cc2C1)=NO[C@H](C)c1cn([C@H](CO)Cc2ccccc2)nn1 0.293
C#CCCCON=C1C[C@@H](O)[C@@H](O)[C@@H]2[C@@H]3C(=O)N(C[C@@H]4CCCO4)C(=O)[C@@H]3CC[C@@H]12 0.354
CCOC(=O)[C@H](CC(C)C)NC(=O)CCC1CC(OC(=O)NCc2ccc3c(c2)OCO3)CC2(CCCC(COC(=O)NCCOC)O2)O1 (stereo partly specified) 0.0508
COc1ccc(OC[C@@H](CO)OC)cc1 -0.389
COC(=O)[C@@H]1CC[C@H](C)[C@@H](c2ccc(C)cc2)N1C(=O)c1ccc(C=NOC[C@@H](O)[C@H]2O[C@@H]3OC(C)(C)O[C@@H]3[C@H]2O)cc1 0.342
CC(=O)OC[C@H]1O[C@H](CC=NO[C@@H](C)c2cn([C@H](CO)Cc3ccccc3)nn2)C=C[C@@H]1OC(C)=O -1.23
COC(=O)[C@H](C)NC(=O)CCC1CC(OC(=O)NCc2ccc3c(c2)OCO3)CC2(CCCC(COC(=O)NCCC(C)C)O2)O1 (stereo partly specified) 0.638
